According to PubChem BioAssay (EPA / NIEHS):
Records with an inconclusive call do not appear. Active and inactive are the calls of the source. Rule for the calls: active = hit-call score of the fitted dose curve at least 0.9, where 1 is the maximum; inconclusive = response in the unintended direction; inactive = score below 0.9.

biological target: human Vascular Endothelial Growth Factor Receptor 3 (VEGFR3), FLT4 (gene 2324) (UniProt P35916); test: NVS_ENZ_hVEGFR3: NovaScreen (NVS) Enzymatic Assay for human Vascular Endothelial Growth Factor Receptor 3 (VEGFR3) (AID 2283229)
Procedure, shortened: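 Cell-free recombinant VEGFR3 kinase reaction with fluorescent substrate, read 1 h after dosing by electrophoretic mobility shift separation of substrate and product. Single-concentration duplicate screen at 25 uM, then concentration-response up to 50 uM; loss of activity versus DMSO.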

Chain of human Vascular Endothelial Growth Factor Receptor 3 (VEGFR3), FLT4 (gene 2324) (P35916 whole entry, looked up): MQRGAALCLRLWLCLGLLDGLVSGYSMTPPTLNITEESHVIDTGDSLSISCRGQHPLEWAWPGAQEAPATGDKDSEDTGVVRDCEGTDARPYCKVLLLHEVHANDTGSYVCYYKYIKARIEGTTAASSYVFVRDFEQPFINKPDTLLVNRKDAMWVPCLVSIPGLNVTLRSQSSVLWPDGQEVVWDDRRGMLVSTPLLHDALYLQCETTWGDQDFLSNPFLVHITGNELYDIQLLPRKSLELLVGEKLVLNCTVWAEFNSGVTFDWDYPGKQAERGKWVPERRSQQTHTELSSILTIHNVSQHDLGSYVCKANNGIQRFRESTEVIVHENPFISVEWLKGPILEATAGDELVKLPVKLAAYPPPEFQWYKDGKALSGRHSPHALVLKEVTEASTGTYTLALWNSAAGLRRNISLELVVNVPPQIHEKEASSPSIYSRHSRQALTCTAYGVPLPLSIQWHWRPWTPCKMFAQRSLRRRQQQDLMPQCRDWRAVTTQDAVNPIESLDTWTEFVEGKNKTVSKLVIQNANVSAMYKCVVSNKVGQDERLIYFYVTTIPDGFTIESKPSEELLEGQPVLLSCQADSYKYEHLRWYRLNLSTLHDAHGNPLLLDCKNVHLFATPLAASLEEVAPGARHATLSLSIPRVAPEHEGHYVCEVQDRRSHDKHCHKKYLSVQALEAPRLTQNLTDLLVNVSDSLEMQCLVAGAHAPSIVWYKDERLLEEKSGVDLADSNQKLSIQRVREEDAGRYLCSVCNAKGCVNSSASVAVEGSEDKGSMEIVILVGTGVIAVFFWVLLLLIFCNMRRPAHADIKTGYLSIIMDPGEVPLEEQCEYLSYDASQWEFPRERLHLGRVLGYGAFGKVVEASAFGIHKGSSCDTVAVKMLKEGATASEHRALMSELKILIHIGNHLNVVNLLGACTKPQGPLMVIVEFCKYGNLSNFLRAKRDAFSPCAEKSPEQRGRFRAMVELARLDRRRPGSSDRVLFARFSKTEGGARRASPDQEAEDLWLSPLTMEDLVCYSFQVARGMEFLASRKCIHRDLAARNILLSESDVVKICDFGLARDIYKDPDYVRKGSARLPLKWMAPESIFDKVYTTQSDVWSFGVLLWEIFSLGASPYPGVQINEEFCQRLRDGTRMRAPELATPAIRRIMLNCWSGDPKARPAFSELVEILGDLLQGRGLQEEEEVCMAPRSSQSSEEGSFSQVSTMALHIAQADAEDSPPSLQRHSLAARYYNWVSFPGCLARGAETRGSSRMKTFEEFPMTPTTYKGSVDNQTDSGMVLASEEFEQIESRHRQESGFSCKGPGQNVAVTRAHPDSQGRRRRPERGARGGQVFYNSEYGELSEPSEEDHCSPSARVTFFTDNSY

SMILES | outcome
Clc1ccc(C(c2ccccc2Cl)C(Cl)(Cl)Cl)cc1 (configuration not stated) | inactive
c1cc2ccc3cccc4ccc(c1)c2c34 | inactive
O=C(O)C(F)(F)C(F)(F)C(F)(F)C(F)(F)C(F)(F)C(F)(F)C(F)(F)C(F)(F)F | inactive
O=C(O)C(F)(F)C(F)(F)C(F)(F)C(F)(F)C(F)(F)F | inactive
CC1=C2C[C@H]3[C@@H](CC=C4C[C@@H](O)CC[C@@]43C)[C@@H]2CC[C@]12O[C@@H]1C[C@H](C)CN[C@H]1[C@H]2C | inactive

biological target: human Vascular Endothelial Growth Factor Receptor 2 (VEGFR2), KDR (gene 3791) (UniProt P35968); test: NVS_ENZ_hVEGFR2: NovaScreen (NVS) Enzymatic Assay for human Vascular Endothelial Growth Factor Receptor 2 (VEGFR2) (AID 2283230)
Procedure, shortened: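 Cell-free recombinant VEGFR2 kinase, fluorescent substrate with electrophoretic mobility-shift separation; read 1 h after dosing. Screened at 25 uM in duplicate, hits to concentration-response up to 50 uM; loss-of-signal versus DMSO.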

Chain of human Vascular Endothelial Growth Factor Receptor 2 (VEGFR2), KDR (gene 3791) (P35968 whole entry, looked up): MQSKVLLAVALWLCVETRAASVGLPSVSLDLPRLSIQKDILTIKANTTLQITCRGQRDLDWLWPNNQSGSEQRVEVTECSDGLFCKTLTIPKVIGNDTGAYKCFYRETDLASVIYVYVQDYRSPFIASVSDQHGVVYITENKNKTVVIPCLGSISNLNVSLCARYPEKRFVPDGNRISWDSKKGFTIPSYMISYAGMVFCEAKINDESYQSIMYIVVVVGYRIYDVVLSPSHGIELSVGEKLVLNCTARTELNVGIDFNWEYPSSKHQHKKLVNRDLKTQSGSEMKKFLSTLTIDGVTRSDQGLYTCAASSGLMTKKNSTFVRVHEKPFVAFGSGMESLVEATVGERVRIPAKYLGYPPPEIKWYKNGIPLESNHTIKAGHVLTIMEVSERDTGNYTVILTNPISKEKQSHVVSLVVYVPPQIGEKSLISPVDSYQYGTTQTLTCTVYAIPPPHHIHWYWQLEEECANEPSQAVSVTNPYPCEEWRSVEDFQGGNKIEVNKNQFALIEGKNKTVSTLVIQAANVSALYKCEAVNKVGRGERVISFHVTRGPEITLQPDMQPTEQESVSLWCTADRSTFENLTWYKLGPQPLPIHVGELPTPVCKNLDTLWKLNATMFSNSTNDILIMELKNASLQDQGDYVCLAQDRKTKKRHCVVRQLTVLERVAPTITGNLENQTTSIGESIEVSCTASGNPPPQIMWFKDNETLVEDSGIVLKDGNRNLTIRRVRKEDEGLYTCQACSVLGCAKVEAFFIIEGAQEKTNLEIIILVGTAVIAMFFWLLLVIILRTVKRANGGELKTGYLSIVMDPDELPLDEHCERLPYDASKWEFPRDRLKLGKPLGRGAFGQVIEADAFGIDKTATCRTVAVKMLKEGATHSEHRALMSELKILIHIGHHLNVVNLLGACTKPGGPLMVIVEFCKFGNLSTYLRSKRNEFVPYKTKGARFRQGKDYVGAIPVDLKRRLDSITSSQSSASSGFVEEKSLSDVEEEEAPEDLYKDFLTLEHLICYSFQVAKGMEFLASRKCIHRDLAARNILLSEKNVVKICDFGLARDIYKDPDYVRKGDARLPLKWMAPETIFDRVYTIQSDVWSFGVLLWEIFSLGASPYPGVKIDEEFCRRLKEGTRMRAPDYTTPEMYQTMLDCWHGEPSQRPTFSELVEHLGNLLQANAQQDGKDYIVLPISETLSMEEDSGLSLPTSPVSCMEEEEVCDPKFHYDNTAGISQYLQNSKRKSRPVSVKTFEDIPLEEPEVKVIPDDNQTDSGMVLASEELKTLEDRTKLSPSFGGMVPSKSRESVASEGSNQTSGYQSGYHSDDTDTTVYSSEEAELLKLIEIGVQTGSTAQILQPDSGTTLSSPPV

SMILES | outcome | AC50
CCC(C)c1cc([N+](=O)[O-])cc([N+](=O)[O-])c1O (configuration not stated) | inactive | 
Clc1ccc(C(c2ccccc2Cl)C(Cl)(Cl)Cl)cc1 (configuration not stated) | inactive | 
CC(C)(c1ccccc1)c1ccc(O)cc1 | inactive | 
CCCCCCCCCC[N+](C)(C)CCCCCCCCCC |  | 26 µM (active)
ClC(Cl)=C(c1ccc(Cl)cc1)c1ccc(Cl)cc1 | inactive | 
CCOC(=O)C(O)(c1ccc(Cl)cc1)c1ccc(Cl)cc1 | inactive | 
CC1=C2C[C@H]3[C@@H](CC=C4C[C@@H](O)CC[C@@]43C)[C@@H]2CC[C@]12O[C@@H]1C[C@H](C)CN[C@H]1[C@H]2C | inactive | 
CCCN(CCC)N=O | inactive | 
O=S(=O)(O)C(F)(F)C(F)(F)C(F)(F)C(F)(F)C(F)(F)C(F)(F)F | inactive | 

biological target: sheep Cyclooxygenase-2 (Cox2), PTGS2 (gene 443460) (UniProt P79208); test: NVS_ENZ_oCOX2: NovaScreen (NVS) Enzymatic Assay for sheep Cyclooxygenase-2 (Cox2) (AID 2283231)
Procedure, shortened: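 Ovine placental enzyme, cell-free; chemical added, 0.66 h, absorbance (colorimetric). Screen 25 uM in duplicate; ≥threshold hits titrated, top 50 uM. Inhibition = signal loss vs DMSO.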

SMILES | outcome | AC50
Cc1cccc(C)c1N | inactive | 
Cc1ccc(O)c(C)c1 |  | 18.4 µM (active)
CCC(=O)O[C@H]1CC[C@H]2[C@@H]3CCC4=CC(=O)CC[C@]4(C)[C@H]3CC[C@]12C | inactive | 
Clc1ccc(Cl)cc1 |  | 15.8 µM (active)
N#Cc1ccc(N(CC(N)=O)CC(F)(F)F)cc1C(F)(F)F |  | 6.58 µM (active)

biological target: rat Catechol-O-Methyl Transferase (COMT), Comt (gene 24267) (UniProt P22734); test: NVS_ENZ_rCOMT: NovaScreen (NVS) Enzymatic Assay for rat Catechol-O-Methyl Transferase (COMT) (AID 2283235)
Procedure, shortened: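 Cell-free enzyme activity with protein extracted from rat dorsal striatum, measured by HPLC with absorbance detection. Compounds screened at 25 uM in duplicate; actives then run in concentration-response up to 50 uM, loss of signal versus DMSO.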

Chain of rat Catechol-O-Methyl Transferase (COMT), Comt (gene 24267) (P22734 whole entry, looked up): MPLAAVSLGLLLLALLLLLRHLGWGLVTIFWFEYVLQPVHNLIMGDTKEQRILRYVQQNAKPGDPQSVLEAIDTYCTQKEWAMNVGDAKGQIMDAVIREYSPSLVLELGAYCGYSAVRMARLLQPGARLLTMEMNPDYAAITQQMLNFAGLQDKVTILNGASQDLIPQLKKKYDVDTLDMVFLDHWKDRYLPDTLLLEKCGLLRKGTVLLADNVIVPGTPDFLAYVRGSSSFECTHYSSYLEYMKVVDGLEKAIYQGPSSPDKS

SMILES | AC50 | outcome
CCC(C)c1cc([N+](=O)[O-])cc([N+](=O)[O-])c1O (configuration not stated) | 1.1 µM (active) | 
CCC(C)(CC)c1cc(NC(=O)c2c(OC)cccc2OC)on1 |  | inactive
Cc1ccccc1CO[C@@H]1C[C@@]2(C(C)C)CC[C@]1(C)O2 |  | inactive

biological target: rat Monoamine Oxidase, MAO-B, Central (MAOBC), Maob (gene 25750) (UniProt P19643); test: NVS_ENZ_rMAOBC: NovaScreen (NVS) Enzymatic Assay for rat Monoamine Oxidase, MAO-B, Central (MAOBC) (AID 2283238)
Procedure, shortened: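 Rat brain tissue extract served as the cell-free MAO-B source; enzyme activity was read by scintillation counting 1.17 hours after compound addition. Loss of signal versus DMSO baseline was fitted; primary single-concentration screen at 25 uM, follow-up concentration-response up to 50 uM.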

Chain of rat Monoamine Oxidase, MAO-B, Central (MAOBC), Maob (gene 25750) (P19643 whole entry, looked up): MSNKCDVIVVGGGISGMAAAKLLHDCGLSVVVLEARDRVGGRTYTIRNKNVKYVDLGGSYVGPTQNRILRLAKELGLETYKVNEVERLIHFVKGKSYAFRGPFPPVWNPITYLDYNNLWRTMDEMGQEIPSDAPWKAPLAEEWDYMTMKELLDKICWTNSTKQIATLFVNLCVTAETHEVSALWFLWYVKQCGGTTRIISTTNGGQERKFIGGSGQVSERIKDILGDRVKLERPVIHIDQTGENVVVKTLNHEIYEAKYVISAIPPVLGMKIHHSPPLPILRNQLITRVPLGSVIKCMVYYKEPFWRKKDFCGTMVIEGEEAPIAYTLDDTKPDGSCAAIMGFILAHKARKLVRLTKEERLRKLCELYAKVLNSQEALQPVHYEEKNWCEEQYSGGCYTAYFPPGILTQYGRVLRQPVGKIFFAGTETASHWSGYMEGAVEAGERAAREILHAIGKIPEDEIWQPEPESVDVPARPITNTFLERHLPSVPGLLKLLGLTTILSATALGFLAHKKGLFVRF

SMILES | outcome | AC50
CC(C)(c1ccccc1)c1ccc(O)cc1 | inactive | 
Oc1ccc(Cl)cc1Cl |  | 7.6 µM (active)
CCOCCOC(C)=O | inactive | 
CC(C)(O)C(=O)Nc1ccc([N+](=O)[O-])c(C(F)(F)F)c1 |  | 12.1 µM (active)
Cc1cc(O)ccc1Cl |  | 13.6 µM (active)

biological target: sheep Cyclooxygenase-1 (Cox1), PTGS1 (gene 443551) (UniProt P05979); test: NVS_ENZ_oCOX1: NovaScreen (NVS) Enzymatic Assay for sheep Cyclooxygenase-1 (Cox1) (AID 2283239);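 note: actives reduce cyclooxygenase activity so potencies are for inhibitors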
Procedure, shortened: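 COX1 from ovine seminal vesicles, activity read colorimetrically about 0.66 h after dosing. Primary screen in duplicate at 25 uM; actives retested in concentration series; loss of signal fitted versus DMSO.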

Chain of sheep Cyclooxygenase-1 (Cox1), PTGS1 (gene 443551) (P05979 whole entry, looked up): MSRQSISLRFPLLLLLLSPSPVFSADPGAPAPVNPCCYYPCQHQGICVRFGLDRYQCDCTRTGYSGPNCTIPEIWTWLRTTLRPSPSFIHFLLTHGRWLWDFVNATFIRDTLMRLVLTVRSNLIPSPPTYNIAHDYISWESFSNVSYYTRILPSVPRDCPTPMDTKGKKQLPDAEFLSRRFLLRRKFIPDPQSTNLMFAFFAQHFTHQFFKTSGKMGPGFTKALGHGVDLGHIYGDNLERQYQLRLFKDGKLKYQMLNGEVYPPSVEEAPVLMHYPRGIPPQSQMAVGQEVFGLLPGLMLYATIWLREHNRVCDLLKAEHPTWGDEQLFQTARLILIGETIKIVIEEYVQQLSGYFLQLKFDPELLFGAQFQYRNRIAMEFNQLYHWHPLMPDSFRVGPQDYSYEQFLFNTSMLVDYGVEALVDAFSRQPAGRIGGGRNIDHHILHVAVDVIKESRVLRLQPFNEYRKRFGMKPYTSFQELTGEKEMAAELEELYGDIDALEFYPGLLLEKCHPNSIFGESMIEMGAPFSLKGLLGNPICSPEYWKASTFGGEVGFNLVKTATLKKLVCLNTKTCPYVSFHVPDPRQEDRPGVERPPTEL

SMILES | outcome
CCCCCCCCCc1ccc(O)cc1 | inactive
Clc1ccc(C(c2ccccc2Cl)C(Cl)(Cl)Cl)cc1 (configuration not stated) | inactive
ClC(Cl)=C(c1ccc(Cl)cc1)c1ccc(Cl)cc1 | inactive

biological target: rat Monoamine Oxidase, MAO-B, Peripheral (MAOBP), Maob (gene 25750) (UniProt P19643); test: NVS_ENZ_rMAOBP: NovaScreen (NVS) Enzymatic Assay for rat Monoamine Oxidase, MAO-B, Peripheral (MAOBP) (AID 2283242)
Sequence (P19643 whole entry, looked up): as the sequence (P19643 whole entry, looked up) above

SMILES | AC50 | outcome
CCSC(=O)N(CC)C1CCCCC1 | 32.8 µM (active) | 
CC(C)(c1ccccc1)c1ccc(O)cc1 |  | inactive
CC(C)(O)C(=O)Nc1ccc([N+](=O)[O-])c(C(F)(F)F)c1 |  | inactive
Cc1cc(O)ccc1Cl | 25 µM (active) | 
CC1=C2C[C@H]3[C@@H](CC=C4C[C@@H](O)CC[C@@]43C)[C@@H]2CC[C@]12O[C@@H]1C[C@H](C)CN[C@H]1[C@H]2C |  | inactive

tested on: rat Monoamine Oxidase, MAO-A, Central (MAOAC), gene 29253; test: NVS_ENZ_rMAOAC: NovaScreen (NVS) Enzymatic Assay for rat Monoamine Oxidase, MAO-A, Central (MAOAC) (AID 2283243);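 note: potency refers to inhibition seen as signal drop below DMSO baseline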
Procedure, shortened: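 Rat brain tissue extract served as the cell-free enzyme source; activity was measured by radiometric scintillation counting 1.5 hours after compound addition. Loss of signal relative to DMSO baseline indicated inhibition; primary screen at 25 uM in duplicate.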

SMILES | outcome | AC50
Oc1ccc(Cl)cc1Cl | inactive | 
Nc1ccc(-c2ccc(N)cc2)cc1 |  | 16.6 µM (active)
CCCCCCCCCC[N+](C)(C)CCCCCCCCCC |  | 34 µM (active)
Oc1c(Cl)c(Cl)c(Cl)c(Cl)c1Cl |  | 15.5 µM (active)
Cc1cc(O)ccc1Cl |  | 18.5 µM (active)

biological target: Adenosine receptor A1 (Bos taurus) (UniProt P28190); test: NVS_GPCR_bAdoR_NonSelective: NovaScreen (NVS) G Protein-Coupled Receptor Assay for bovine Adenosine Receptor (AdoR), Non-selective Binding (AID 2283244)
Procedure, shortened: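 Bovine striatal membranes, radioligand displacement binding, 1 h after dosing, filter-based scintillation counting. Screened in duplicate at 25 uM, then concentration-response up to 50 uM; loss of specific binding relative to DMSO.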

Chain of Adenosine receptor A1 (Bos taurus) (P28190 whole entry, looked up): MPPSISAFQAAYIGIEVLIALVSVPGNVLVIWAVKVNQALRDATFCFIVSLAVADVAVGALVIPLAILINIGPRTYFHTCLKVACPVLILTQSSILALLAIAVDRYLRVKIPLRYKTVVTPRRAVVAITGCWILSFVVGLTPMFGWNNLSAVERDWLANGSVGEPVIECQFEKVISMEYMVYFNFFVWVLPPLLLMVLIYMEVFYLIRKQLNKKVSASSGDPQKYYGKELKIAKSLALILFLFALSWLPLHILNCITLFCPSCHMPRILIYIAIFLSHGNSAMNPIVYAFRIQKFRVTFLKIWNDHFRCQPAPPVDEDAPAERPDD

SMILES | outcome | AC50
Cc1ccccc1O | inactive | 
O=C(O)C(F)(F)C(F)(F)C(F)(F)C(F)(F)C(F)(F)C(F)(F)C(F)(F)C(F)(F)C(F)(F)F | inactive | 
Clc1ccc(Cl)cc1 | inactive | 
NS(=O)(=O)C(F)(F)C(F)(F)C(F)(F)C(F)(F)C(F)(F)C(F)(F)C(F)(F)C(F)(F)F |  | 13.1 µM (active)
CCNc1nc(NC(C)C)nc(SC)n1 |  | 13.4 µM (active)
Oc1c(Cl)c(Cl)c(Cl)c(Cl)c1Cl | inactive | 

tested on: guinea pig Leukotriene B4 Receptor (LTB4), gene 100379538; test: NVS_GPCR_gLTB4: NovaScreen (NVS) G Protein-Coupled Receptor Assay for guinea pig Leukotriene B4 Receptor (LTB4) (AID 2283247)
Procedure, shortened: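 Radioligand displacement on guinea pig spleen membranes, filter-based scintillation counting 2 h after dosing. Primary duplicate single point at 25 uM; hits over threshold (e.g. 30% inhibition) run in concentration-response up to 50 uM, DMSO baseline.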

SMILES | AC50 | outcome
CCC(C)(c1ccc(O)cc1)c1ccc(O)cc1 | 6.38 µM (active) | 
CCC(C)c1cc([N+](=O)[O-])cc([N+](=O)[O-])c1O (configuration not stated) |  | inactive
CC(C)(c1ccccc1)c1ccc(O)cc1 | 7.09 µM (active) | 
Oc1ccc(C(c2ccc(O)cc2)(C(F)(F)F)C(F)(F)F)cc1 | 0.436 µM (active) | 
O=S(=O)(O)C(F)(F)C(F)(F)C(F)(F)C(F)(F)F | 12.2 µM (active) | 
O=C(O)C(F)(F)C(F)(F)C(F)(F)C(F)(F)C(F)(F)C(F)(F)C(F)(F)C(F)(F)C(F)(F)F | 11.6 µM (active) | 
O=C(O)C(F)(F)C(F)(F)C(F)(F)C(F)(F)C(F)(F)C(F)(F)C(F)(F)C(F)(F)F | 25 µM (active) | 
O=S(=O)(O)C(F)(F)C(F)(F)C(F)(F)C(F)(F)C(F)(F)C(F)(F)F | 10.8 µM (active) | 

biological target: guinea pig Leukotriene D4 Receptor (LTD4), CYSLTR1 (gene 100135514) (UniProt Q2NNR5); test: NVS_GPCR_gLTD4: NovaScreen (NVS) G Protein-Coupled Receptor Assay for guinea pig Leukotriene D4 Receptor (LTD4) (AID 2283248)
Procedure, shortened: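 Radioligand displacement on guinea pig lung membranes, 1 h incubation, filtration and scintillation counting; DMSO as negative control. Duplicate 25 uM primary screen, then singleton concentration-response up to 50 uM.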

Chain of guinea pig Leukotriene D4 Receptor (LTD4), CYSLTR1 (gene 100135514) (Q2NNR5 whole entry, looked up): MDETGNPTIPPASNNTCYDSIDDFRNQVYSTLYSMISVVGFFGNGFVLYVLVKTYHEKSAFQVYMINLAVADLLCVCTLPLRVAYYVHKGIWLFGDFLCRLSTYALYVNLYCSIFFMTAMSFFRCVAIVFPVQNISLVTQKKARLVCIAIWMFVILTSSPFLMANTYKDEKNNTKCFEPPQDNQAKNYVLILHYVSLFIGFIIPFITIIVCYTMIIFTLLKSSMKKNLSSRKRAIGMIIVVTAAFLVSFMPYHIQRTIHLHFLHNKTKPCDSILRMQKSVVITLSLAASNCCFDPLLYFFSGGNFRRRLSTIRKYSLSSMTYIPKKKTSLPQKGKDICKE

SMILES | outcome
O=C(O)C(F)(F)C(F)(F)C(F)(F)C(F)(F)C(F)(F)C(F)(F)C(F)(F)C(F)(F)C(F)(F)F | inactive
Oc1c(Cl)c(Cl)c(Cl)c(Cl)c1Cl | inactive
O=C(O)C(F)(F)C(F)(F)C(F)(F)C(F)(F)C(F)(F)C(F)(F)C(F)(F)C(F)(F)F | inactive
